Laboratory results taken from PubChem BioAssay AID2546 (National Center for Advancing Translational Sciences (NCATS), 2010).
Out of some 310,000 compounds screened, about 11,000 (3.5%) were called active. Where a call stands in place of a potency, no number is given. Another 8% or so got no clear call; they are omitted. Calls follow the shape of the dose curve; as a rule, active = well fitted inhibition curve with a large enough effect; inconclusive = small, poorly fitted or top-dose-only effect, or effect the other way; inactive = flat fitted curve, though single readings scatter. This excerpt belongs to a sample that is enriched for actives.

Experiment: VP16 counterscreen qHTS for inhibitors of ROR gamma transcriptional activity;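 also: Gal4-VP16 expression switched on by copper sulfate through the metallothionein promoter; nearly all actives have a fitted effect of over 50% in size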
Conditions: Drosophila S2 Gal4-VP16 UAS-luciferase, luminescence, 20 h; series mostly up to 53.6 µM
Potency is read from the fitted curve at half-maximal effect.

| SMILES | Potency |
| --- | --- |
| C=CCNC(=O)CSc1nc2scc(-c3ccco3)c2c(=O)n1CC=C | inactive |
| COc1ccc(CCNC(=O)c2c(C)nn(-c3ccccc3)c2Cl)cc1 | inactive |
| CCSc1nc2sc3c(c2c(=O)[nH]1)CC(C)(C)OC3 | inactive |
| CN(C(=O)COC(=O)c1nc(Cl)ccc1Cl)C1CCS(=O)(=O)C1 (centres undefined) | inactive |
| CC(C)C[C@H]1CN=C(Nc2ccccc2)N1CC1CCCCC1 | inactive |
| COc1ccccc1/C=N\Nc1cc(C)nc(-n2nc(C)cc2C)n1 | 0.355 µM (active) |
| CN(C(=O)c1ccccc1)c1nccnc1C#N | inactive |
| COc1ccc(C(=O)NC2CCCc3c2cnn3-c2cccc(C)c2C)c(OC)n1 (centres undefined) | 12.6 µM (active) |
| O=C(c1cnn(-c2ccc(Cl)cc2)c1)c1ccccc1O | inactive |
| CCn1ccnc1CN1CCCC(C(=O)c2ccc3c4c(cccc24)CC3)C1 (centres undefined) | 4.47 µM (active) |
| CCOc1ccc(C(=O)COC(=O)c2ccc(-n3cnnn3)cc2)cc1 | inactive |
| COc1c(O)cc2oc(-c3ccc(O)c(O)c3)cc(=O)c2c1O | inactive |
| Cc1ccc(CN2CCC(n3nccc3NC(=O)CCCc3ccccc3)CC2)o1 | inactive |
| Cc1cc(Nc2ccc(Cl)cc2)nc(N2CCOCC2)n1 | inactive |
| CCOc1c(Cl)cc(/C=N/O)cc1OC | inactive |
| COc1ccc(CCNC(=O)CSCc2ccc(Br)cc2)cc1OC | inactive |
| COc1ccc(N2CCC(CNC(=S)Nc3c(C)cccc3C)C2)cc1 (centres undefined) | 2.24 µM (active) |
| Cc1ccc(C2=C/C(=C\c3cccnc3)C(=O)O2)cc1 | inactive |
| CC1C(=O)N(Cc2ccccc2)c2ccccc2N1C(=O)c1ccccc1 (centres undefined) | inactive |
| Cc1nn(CC(=O)NC2CCCCC2)c(=O)c2cccn12 | inactive |
| C/C(=N/OC(=O)c1ccc(Br)cc1)c1ccc(C)cc1 | inactive |
| COc1cc(/C=C(\C#N)c2nc3ccccc3[nH]2)ccc1O | inactive |

| SMILES | Potency |
| --- | --- |
| COc1ccc(CN2C(=O)C(C)S/C2=N/N=C/c2ccco2)cc1 (centres undefined) | inactive |
| O=C(NNS(=O)(=O)c1ccc(F)cc1)C1CCCCC1 | inactive |
| CC(=O)Nc1nc2ccccc2n1Cc1ccc(C)cc1 | 2.51 µM (active) |
| Cc1ccc2c(cnn2C(=O)CCC(=O)NC2CCCC2)c1 | inactive |
| O=C(C1CC(=O)N(C2CCCCC2)C1)N1CCN(c2ccccc2)CC1 (centres undefined) | inactive |
| CCCc1nnc(SCC(=O)Nc2ccc(C(=O)OCC)cc2)o1 | inactive |
| COc1ccc(CSc2nnnn2-c2ccc(C(=O)O)cc2)cc1 | inactive |
| COc1ccc(C(=O)Nc2ccccc2C(=O)NCc2ccco2)cc1 | inactive |
| CN1CCN(C(=O)c2cnn(-c3ccccc3)c2NC(=O)c2ccc([N+](=O)[O-])cc2)CC1 | inactive |
| O=C(OCc1ccc(Br)cc1)c1cccc(-c2nnc(-c3ccccc3)o2)c1 | inactive |
| COc1ccc(Nc2cc(C)nc(-n3nc(C)cc3C)n2)cc1 | 1.12 µM (active) |
| Cc1ccc(CNC(=O)Cc2cn(C)c3ccccc23)cc1 | inactive |
| Cc1cc(-n2nc(C)cc2C)n2nc(C)c(-c3ccccc3)c2n1 | inactive |
| CC(=O)N1c2ccc(S(=O)(=O)N3CCCC(C(=O)Nc4cccc(Cl)c4)C3)cc2CC1C (centres undefined) | inactive |
| CC1CN(S(=O)(=O)c2ccc(C(=O)Nc3sccc3C(N)=O)cc2)CC(C)O1 (centres undefined) | inactive |
| COc1ccc(Cl)cc1NC(=O)c1cccc(N2C(=O)C3CC=CCC3C2=O)c1 (centres undefined) | inactive |
| COc1ccccc1-c1nnc(NC(=O)c2ccc3ncsc3c2)o1 | 0.501 µM (active) |
| COCCN(CCOC)S(=O)(=O)c1ccc(/C(O)=C(\C#N)c2nc3ccccc3[nH]2)cc1 | inactive |
| Cc1ccc(OCc2n[nH]c(=S)n2-c2ccc(C)cc2)cc1 | inactive |
| Cc1nnnn1/C(=C\c1ccccc1)C(=O)OCC(=O)N1CC2(C)CC1CC(C)(C)C2 (centres undefined) | 10 µM (active) |
| Cc1ccc(-c2nn(-c3ccccc3)cc2/C=N/NC(=O)c2ccc3c(c2)OCO3)cc1 | inactive |
| Cc1ccc(C(=O)N2CC(=O)Nc3ccc(F)cc3C2c2ccc(F)cc2)cc1 (centres undefined) | inactive |

| SMILES | Potency |
| --- | --- |
| NC(=O)N1CCc2ccccc21 | inactive |
| Fc1ccccc1/C=N/n1c(-c2cccnc2)n[nH]c1=S | inactive |
| CCOC(=O)/C(C#N)=C/c1ccc(N2CCCCC2)cc1 | inactive |
| CCOC(=O)c1c(C)[nH]c(=S)c(C#N)c1-c1ccccc1 | 17.8 µM (active) |
| Cc1nc(/N=C(\N)NC(=O)NC2CCCCC2)nc2ccccc12 | 7.94 µM (active) |
| COc1ccccc1C1C2=C(COC2=O)Nc2cc3c(cc21)OCO3 (centres undefined) | inactive |
| Cc1cc(-c2nnc(SCC(=O)Nc3ccc(S(N)(=O)=O)cc3)n2N)n[nH]1 | inactive |
| CC(C)c1ccc(NC(=O)Cn2ncc3ccccc32)cc1 | inactive |
| Cc1cccc(OCC(=O)NCC(=O)N/N=C/c2ccc(N(C)C)cc2)c1 | inactive |
| CCOc1ccc(N(CC(=O)Nc2cccc(OC)c2)S(C)(=O)=O)cc1 | inactive |
| Cc1ccc(NC(=O)NC(=O)c2ccccc2)cc1F | inactive |
| O=C(O)CCC(=O)NCc1ccc2[nH]c3c(c2c1)CCCC3 | inactive |
| CCc1ccc(OCC(=O)N(Cc2ccccc2)C2CCS(=O)(=O)C2)cc1 (centres undefined) | inactive |
| CC(C)(C)n1nnnc1C(c1ccc(F)cc1)N1CCN(Cc2ccc3c(c2)OCO3)CC1 (centres undefined) | inactive |
| CC(=O)Nc1ccc(S(=O)(=O)N2CCC(C(=O)NC3CC3)CC2)cc1 | inactive |
| CCc1nc(NCCO)c(C#N)c2c1CCCC2 | inactive |
| Oc1ccc(Br)cc1/C=N/Nc1ccccn1 | 10 µM (active) |
| Cc1cc(C)nc(-n2nc(C)cc2NC(=O)c2ccc(F)cc2F)n1 | 3.16 µM (active) |
| O=C(CNC(=O)OCc1ccccc1)NC1CCCCNC1=O (centres undefined) | inactive |
| Cc1cccc(C(=O)OCC(=O)Nc2ccc(F)cc2)c1 | inactive |
| COc1ccc(Cc2nc(-c3ccccn3)no2)cc1OC | inactive |
| COc1cccc(CNC(=O)CCC2CCCN(C(=O)c3ccc(F)c(Cl)c3)C2)c1 (centres undefined) | inactive |

| SMILES | Potency |
| --- | --- |
| CCCCn1c(=S)[nH]c2ncccc2c1=O | 3.55 µM (active) |
| CCN(C(=O)C1CCCN(c2nc(-c3ccc(OC)cc3)no2)C1)c1ccc(OC)cc1 (centres undefined) | inactive |
| COc1ccccc1CN(C)C(=O)c1cc2ccccc2o1 | inactive |
| COc1ccc2[nH]c(C(=O)N/N=C/c3cc(OC)c(OC)c(OC)c3)cc2c1 | inactive |
| Cc1cccc(NC(=S)NCCc2ccc(F)cc2)c1C | 6.31 µM (active) |
| CCOC(=O)Cc1csc(NC(=O)CN(C)S(=O)(=O)c2ccc3c(c2)CCC(=O)N3)n1 | 11.2 µM (active) |
| CCN(CC)c1ccc(C(=O)Nn2c(C)nc3ccccc3c2=O)cc1 | inactive |
| CC1(C(=O)NCCc2c[nH]c3ccccc23)C=CC2(CCCCC2)N1C(=O)c1ccccc1 (centres undefined) | inactive |
| COc1ccc(N2CCN(C(=O)[C@@H](NC(=O)c3cc(OC)cc(OC)c3)C(C)C)CC2)cc1 | inactive |
| COc1ccc(CC(=O)N[C@@H](CCSC)c2nc3ccccc3[nH]2)cc1 | inactive |
| NC(=S)N/N=C/c1ccc([N+](=O)[O-])cc1 | inactive |
| COc1cc(/C=C/CO)cc(OC)c1O[C@@H]1O[C@H](CO)[C@@H](O)[C@H](O)[C@H]1O | inactive |
| O=c1[nH]cnc2c1c(-c1ccccc1)cn2-c1ccc(F)cc1 | inactive |
| O=C(NC1CCN(Cc2ccccc2)CC1)c1c(F)cccc1F | inactive |
| CN(C)c1nc(=Nc2cccc(Cl)c2)ss1 | 0.891 µM (active) |
| C=CCn1c(-c2ccc3[nH]c(C)c(C)c3c2)n[nH]c1=S | 12.6 µM (active) |
| COc1ccc(N(CC(=O)Nc2cc(OC)ccc2OC)S(=O)(=O)c2c(C)noc2C)cc1 | inactive |
| CCC(=O)/C(=C(/O)c1ccccc1)c1nc2ccccc2[nH]1 | inactive |
| FC(F)(F)c1nnc2c3ccccc3c(Cl)nn12 | inactive |
| CCc1ccc(OCC(=O)NCC(c2ccc(Cl)cc2)N2CCCCC2)cc1 (centres undefined) | inactive |
| COc1ccc(NS(=O)(=O)c2ccc(NC(=S)NC(=O)CC(C)C)cc2)cc1 | inactive |
| O=S(=O)(NC1CCCCC1N1CCN(c2ccccc2F)CC1)c1ccccc1 (centres undefined) | inactive |

| SMILES | Potency |
| --- | --- |
| Cn1c(=O)c2c(nc(NCCc3ccccc3)n2Cc2ccccc2)n(C)c1=O | 6.31 µM (active) |
| COc1ccc(OC)c(NC(=O)c2ccc3c(c2)C(=O)N(c2ccc(OC(C)=O)cc2)C3=O)c1 | inactive |
| CCN(CC)c1ccc(C(=O)NNC(=O)CCc2nc3ccccc3c(=O)[nH]2)cc1 | inactive |
| CC(C)(C)Nc1nc(-c2ccccn2)nc2ccccc12 | 3.98 µM (active) |
| COc1ccc(-c2nc3c(s2)CCc2onc(-c4ccc(OC)cc4)c2-3)cc1 | inactive |
| COc1ccc(N2CCN(S(=O)(=O)c3ccc4c(c3)NC(=O)C(C)C(=O)N4)CC2)cc1 (centres undefined) | inactive |
| COc1cccc(/C=N/Nc2ncc(C(F)(F)F)cc2Cl)c1O | 3.16 µM (active) |
| O=C(NCCOc1cccnc1)c1ccc(OC2CCN(Cc3ccccn3)CC2)cc1 | inactive |
| O=C(Nc1ccccc1F)c1ccc2c(c1)OCO2 | inactive |
| COc1ccccc1-c1nc(SC)n[nH]1 | inactive |
| C=CC(=O)c1ccc2ccccc2c1 | 0.708 µM (active) |
| CCC1CCCCN1C(=S)Nc1ccc(S(=O)(=O)Nc2ncccn2)cc1 (centres undefined) | inactive |
| CS(=O)(=O)N(CC(=O)N1CCOCC1)c1cccc(Cl)c1Cl | inactive |
| O=C(Nc1nnc(C2COc3ccccc3O2)o1)c1ccc(F)cc1 (centres undefined) | 0.562 µM (active) |
| CCCCNC(=O)c1cn(CC)c2cc(N3CCN(C(=O)c4ccco4)CC3)c(F)cc2c1=O | inactive |
| Cc1ccnc(NS(=O)(=O)c2ccc(NC(=O)c3ccc(S(=O)(=O)N4CCOCC4)cc3)cc2)n1 | inactive |
| O=S(=O)(/C=C/c1ccccc1)N1CCNCC1 | inactive |
| O=C(c1cc(C(F)(F)F)cc(C(F)(F)F)c1)N1CCC2(CCCN(c3ccccn3)C2)CC1 | 12.6 µM (active) |
| COc1ccc(-c2nc(N)ncc2-c2ccc(Cl)cc2)c(O)c1 | inactive |
| O=C(NNC(=S)Nc1ccc(F)cc1)[C@H]1C[C@@H]1c1ccccc1 | inactive |
| CC1CCN(S(=O)(=O)c2ccc3[nH]c(=O)ccc3c2)CC1 | inactive |
